Screens (PubChem)
VDR inh = inhibitors of human vitamin D receptor | VDR-SRC2-3 peptide fluorescence polarization, 2 h | actives 0.93% (n = 400,000) | Potency, µM, for the others: max response, negative = inhibition, actives largely listed as inhibitors | P11473
Target sequence (P11473 whole entry, looked up): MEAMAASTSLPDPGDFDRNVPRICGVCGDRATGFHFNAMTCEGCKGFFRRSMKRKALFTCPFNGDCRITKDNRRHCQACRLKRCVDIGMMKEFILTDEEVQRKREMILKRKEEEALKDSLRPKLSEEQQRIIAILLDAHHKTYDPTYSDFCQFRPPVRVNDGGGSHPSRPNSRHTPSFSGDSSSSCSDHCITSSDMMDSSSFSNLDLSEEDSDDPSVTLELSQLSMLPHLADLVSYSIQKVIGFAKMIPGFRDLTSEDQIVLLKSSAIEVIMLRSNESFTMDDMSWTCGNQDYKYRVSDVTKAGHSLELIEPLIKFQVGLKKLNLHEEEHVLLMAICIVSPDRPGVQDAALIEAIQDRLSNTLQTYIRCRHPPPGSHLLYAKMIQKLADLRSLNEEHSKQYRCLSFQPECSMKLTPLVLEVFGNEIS
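Reagent solutions, kept cold and dark, are dispensed first; compounds are then pinned in at 23 nl, plates briefly spun, and incubated 2 h at ambient temperature. Inhibition of VDR–SRC2-3 peptide binding is read by fluorescence polarization.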
PLK1 PBD block = PLK1 (human) polo-box domain binding inhibition; actives 2.8% (n = 360,000); AID 720504; Potency, µM, inactives show max response, negative = inhibition, actives largely listed as inhibitors; Plk1 PBD binding of FITC phosphopeptide, fluorescence polarization; P53350; further: series mostly up to about 57 µM; nearly all actives have a fitted effect of over 65% in size
DT40 TDP1 CPT = DT40-hTDP1 cell growth loss with CPT. chicken DT40 Tdp1-/-;hTDP1 cells + 20 nM CPT, ATP luminescence, 48 h. actives 12% (n = 420,000). Potency, µM (doses to about 46.2 µM), without a hit: at the highest dose activity change, negative = growth inhibition, actives largely listed as inhibitors; further: nearly all actives have a fitted effect of over 55% in size
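Chicken DT40 Tdp1-/- cells stably complemented with human TDP1 were seeded at 400 cells/well in medium containing 20 nM camptothecin, exposed to pin-transferred compounds, and grown at 37 °C for at least 48 hr. Viability was read as ATP luminescence.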
TDP1 cell noCPT = qHTS for Inhibitors of human tyrosyl-DNA phosphodiesterase 1 (TDP1): qHTS in cells in absence of CPT | DT40 Tdp1-/- hTDP1 cells, no CPT, ATP luminescence, 48 h | Potency, µM (series often up to 46.2 µM), inactives show top-dose activity change, negative = growth inhibition, hits mostly inhibitors | actives 15% (n = 420,000); further: nearly all actives have a fitted effect of over 55% in size
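Growth of hTDP1-complemented DT40 Tdp1-knockout cells is measured by ATP luminescence after at least 48 hr compound exposure at 37 °C, with DMSO substituting for the 20 nM CPT used in the parallel screen.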
TDP1 inh = TDP1 (human) enzyme inhibition | recombinant TDP1, AlphaScreen DNA substrate cleavage | Potency, µM (highest dose often 130 µM), for inactives: top-dose activity change, negative = inhibition, actives largely listed as inhibitors | Q9NUW8 | actives 0.28% (n = 350,000); further: nearly all actives have a fitted effect of over 40% in size
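Recombinant human Tdp1 (E. coli-expressed, 1 nM final) preincubated with compounds 15 min at room temperature, then 5'-biotin/3'-phosphotyrosine-FITC DNA substrate (15 nM final) added for 5 min. AlphaScreen beads (10 ug/ml final) added 10 min; cleavage lowers signal.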
KAT2A inh = GCN5L2 (KAT2A) acetyltransferase inhibition | Q92830 | GCN5L2 HAT assay, ThioGlo1 CoA-SH fluorescence | Potency, µM (top dose mostly 58.9 µM), inactives show at the top dose activity change, negative = inhibition, most hits filed as inhibitors | actives 0.21% (n = 390,000)
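Titration-based screen in which CoA formation is detected via maleimide probe ThioGlo1 (50uM) turning fluorescent on thiol reaction; substrates H3(1-25) 75uM and acetyl-CoA 70uM, GCN5L2 20nM, 20 min incubation at room temperature.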
An asterisk follows results filed as active; u = inconclusive; x = no result shown; ! = not active in a repeat; [ ] = another dose, or the depositor's remark. Compounds with a hit are over-represented: about 18% of the library has one in this group of screens. The call rests on the fitted dose curve; in most records, active means well fitted curve in the direction sought with a large enough effect; inconclusive means small, poorly fitted or top-dose-only effect, or another doubt; inactive means no such curve, though single readings can be large; an effect the other way counts as inactive or inconclusive. On the % scale 0 is the no-effect control and ±100 the full control effect; potency means the concentration at half of the fitted maximal effect.

SMILES	VDR inh	PLK1 PBD block	DT40 TDP1 CPT	TDP1 cell noCPT	TDP1 inh	KAT2A inh
O=C(COc1ccc(F)cc1Cl)Nc1cc(S(=O)(=O)N2CCOCC2)ccc1N1CCCCC1	0.2%	0.1%	u	u	3.6%	-4.3%
Cc1ccc(-c2cc(C(=O)N/N=C/c3ccc([N+](=O)[O-])o3)c3ccccc3n2)o1	17.9%	u	18.4µM*	13µM*	-12.2%	-12.2%
Cc1ccnc(NC(=O)c2ccccc2[N+](=O)[O-])c1	6.3%	9.47µM*	-23.3%	-1.7%	3.9%	-9.6%
CC1(C)Cc2cccc(Oc3cc(NN4CCCCC4)c([N+](=O)[O-])cc3[N+](=O)[O-])c2O1	-17.0%	-5.6%	u	16.4µM*	x	-2.0%
Cc1ccc(OCCCC(=O)Nc2cc(S(=O)(=O)N3CCOCC3)ccc2N2CCOCC2)cc1	7.0%	1.4%	20.6µM*	23.1µM*	-0.5%	-6.5%
Cn1cc([N+](=O)[O-])c(C(=O)Nc2ccc3nc(-c4ccccc4)[nH]c3c2)n1	-12.8%	-14.3%	u	18.4µM*	2.7%	-2.1%
CN(C)CCN(Cc1ccco1)c1ccccn1	14.6%	-4.0%	20.3%	-1.6%	x	x
CCCCCC(=O)Nc1c2c(nc3ccccc13)CCC2	1.6%	-6.6%	6.3%	-0.6%	1.5%	-5.4%
CCc1nc2ccc(C(=O)NCCc3c[nH]c4ccccc34)cn2c1N(C)Cc1ccc(N(C)C)cc1	x	6.3%	u	u	x	x
COc1ccc(CCNC(=O)c2ccc3nc(N4CCCCC4)sc3c2)cc1OC	-3.7%	-4.4%	18.4µM*	20.6µM*	x	-4.9%
CCOC(=O)N1CCN(/[N+]([O-])=N/Oc2ccc([N+](=O)[O-])cc2[N+](=O)[O-])CC1	44.7µM*	x	x	x	7.4%	-13.6%
O=C(Cc1ccccc1)NC1(O)C(=O)c2ccccc2C1=O	35.5µM*	-15.2%	-24.1%	u	-0.6%	-16.8%
C[C@@H]1CN([C@@H](C)CO)C(=O)c2cc(/C=C/c3ccccc3)cnc2O[C@@H]1CN(C)S(=O)(=O)c1ccc(F)cc1	x	1.5%	-7.6%	-14.3%	x	x
COc1ccc(N/N=C/c2c(C(=O)O)ccc3ccccc23)cc1	-13.2%	-0.9%	2.59µM*	3.26µM*	0.0%	-8.1%
CCOc1ccc(Nc2nc3ccccc3n3c(CC)nnc23)cc1	-2.8%	x	u	u	-4.3%[12.3 µM]	-2.9%
O=C(CCSC1=NCCCN1)c1ccc(F)cc1	70.8µM*	u	1.84µM*	2.91µM*	x	x
CSc1nc(=NC(C)=O)ss1	u	7.94µM*	u	35.5µM*	4.5%	u
CCOc1ccc2ncc(C(=O)c3ccc(OC)cc3)c(N3CCN(CC)CC3)c2c1	-2.6%	-7.1%	u	u	3.6%	-0.9%
COc1cc2[nH]c3c(Cl)ncnc3c2cc1OC	-6.8%	-3.1%	u	20.6µM*	0.0%	-9.4%
FC(F)(F)c1ccc(Oc2ccc3c(C(F)(F)F)cc(C(F)(F)F)nc3n2)cc1	-8.9%	-1.0%	-6.0%	-3.3%	-3.1%	-5.7%
Cc1ccc2[nH]c(=O)c(CN(CC3CCCO3)C(=O)c3ccncc3)cc2c1 (centres undefined)	-3.8%	-6.7%	0.6%	-15.2%	-2.2%	-2.8%
COc1cccc(NC(=O)CNc2cc(S(=O)(=O)N3CCOCC3)ccc2N2CCCC2)c1	-17.9%	3.4%	u	u	5.9%	-7.4%
COc1c(C)c2c(c(O)c1C/C=C(\C)CCC(=O)OCCN1CCOCC1)C(=O)OC2	x	x	0.133µM*	0.168µM*	x	x
Cc1nn(-c2ccc(F)cc2)c(Cl)c1/C=N/NC(=O)c1cccs1	-2.9%	0.3%	u	u	79.4µM*	-3.3%
CN(Cc1nc2ccccc2c(=O)[nH]1)C(=O)c1cccc(S(=O)(=O)N2CCCC2)c1	2.5%	2.0%	-16.7%	7.0%	-1.8%	1.2%
SMILES	VDR inh	PLK1 PBD block	DT40 TDP1 CPT	TDP1 cell noCPT	TDP1 inh	KAT2A inh
Cn1cc(-c2coc3c(C(=O)NCc4cccc(Cl)c4)cccc23)cn1	x	-16.0%	u	5.8µM*	x	x
CCS(=O)c1ccccc1C(=O)OC(C)C(=O)Nc1ccc(S(=O)(=O)N2CCCC2)cc1 (centres undefined)	0.9%	-2.6%	13µM*	u	x	-12.2%
COc1ccc(-n2c(=O)c(-c3cccs3)nc3cnc(Nc4cccc(OC)c4)nc32)cc1	-2.7%	x	-14.8%	23.1µM*	x	-7.8%
CCCC(=O)Nc1ccc2nc(C)n(Cc3ccccc3Cl)c(=O)c2c1	-5.5%	-9.2%	-14.2%	-13.9%	x	0.0%
CCCN(CCC)c1nc(-c2ccccn2)nc2ccccc12	-8.0%	0.9%	1.3µM*	3.26µM*	x	3.9%
O=C(c1cnn(-c2ccc(F)cc2)c1-n1cccc1)N1CCN(c2cccc(Cl)c2)CC1	8.4%	x	x	x	2.8%	-1.4%
CCOc1ccc(NC(=O)CN2C(=O)NC3(CCCCCC3)C2=O)cc1	-1.9%	6.5%	u	-24.8%	-0.2%	0.3%
COC/C=C/C1=CC2=CC(=O)C(C)(OC(=O)c3cnc4ccccc4n3)C(=O)C2=CN1Cc1ccc2c(c1)OCO2 (centres undefined)	x	x	x	x	3.0%[21 µM]	x
CNC(=S)N/N=C/c1ccc(C(C)C)cc1	-12.4%	2.99µM*	13µM*	7.31µM*	x	x
O=C(NCc1cccc(F)c1)C1CCN(c2nc3ccccc3nc2C(F)(F)F)CC1	15.2%	x	-23.7%	u	5.3%	-2.0%
CCOc1ccccc1C1C(C(=O)Nc2ccccc2)=C(C)Nc2c(C(=O)Nc3ccc(F)cc3)cnn21 (centres undefined)	13.0%	x	u	u	6.4%	-7.9%
CC(=O)Nc1sc2c(c1-c1nc3ccccc3s1)CCN(C(C)C)C2	-3.1%	5.8%	2.31µM*	2.59µM*	x	-13.6%
c1csc(C2=NNC(=NC3CCCCC3)SC2)c1	9.6%	-9.0%	u	23.1µM*	7.7%	-14.4%
